The results in this text go back to PubChem BioAssay (NCATS).

“And” between values parts separate entries of the source, which are not always exact repeats. Equal values may be shown once. Results filed as inconclusive are left out. A number with no mark means an inactive call. The source made the active and inactive calls. Calls come from the whole dose curve; as a rule, active = well fitted curve in the direction sought with a large enough effect; inconclusive = small, poorly fitted or top-dose-only effect, or another doubt; inactive = no such curve, though single readings can be large; an effect the other way counts as inactive or inconclusive.

A short description of experiment [1]: Viability qHTS for spleen associated tyrosine kinase inhibitor (SYKi) drug resistant MV4-11 cells (AID 1963824). Note: nearly all actives have a fitted effect of over 35% in size. In short, it runs like this: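 SYK-inhibitor-resistant MV4-11 AML cells were seeded at 500 per well onto compound and cultured 72 hours (37 °C, 5% CO2). CellTiter-Glo was then added, and after 10 min at room temperature, luminescence gave viability.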
A general note: Quantitative high-throughput screening tests each substance at several concentrations.

Experiment [2] is described as follows: Quantitative highthroughput screen to assess conditional lethalithy of NOMO1 cells grown in RPMI1640 with untreated serum (RPMI+s) (AID 1963876). Note: nearly all actives have a fitted effect of over 35% in size. Summed up:
(§1)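 Each medium arm—HPLM with 10% dialyzed FBS, or RPMI1640 with 5 mM glucose and 10% untreated or dialyzed FBS—was screened against an 11-point, 3-fold compound titration for 48 h at 37 °C, with CellTiter-Glo luminescence as endpoint.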

Experiment [3] can be described thus: Quantitative highthroughput screen to assess conditional lethalithy of P12 Ichikawa cells grown in Human Plasma-Like Medium with dialyzed fetal bovine serum (HPLM+ds) (AID 1963879). For Viability: series mostly up to about 46 µM. Note: nearly all actives have a fitted effect of over 35% in size. The settings on record: Potency: viability. In short, it runs like this: as §1
Experiment [4] in a line: Quantitative highthroughput screen to assess conditional lethalithy of P12 Ichikawa cells grown in RPMI1640 with dialyzed fetal bovine serum (RPMI+ds) (AID 1963880).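 For Viability: 100% = DMSO wells and 0% = empty wells on each plate.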 Note: nearly all actives have a fitted effect of over 35% in size. Conditions: Potency: P12-Ichikawa viability. In short, it runs like this: as §1
Experiment [5] is described as follows: Quantitative highthroughput screen to assess conditional lethalithy of P12 Ichikawa cells grown in RPMI1640 with untreated serum (RPMI+s) (AID 1963881).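 For Viability: series mostly up to about 46 µM; 100% = DMSO wells and 0% = empty wells without cells.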 Note: nearly all actives have a fitted effect of over 35% in size. Conditions: Potency: viability. In short, it runs like this:
as §1

Experiment [6] can be described thus: Quantitative highthroughput screen to assess conditional lethalithy of SEM cells grown in RPMI1640 with unreated serum (RPMI+s) (AID 1963883).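 For Viability: 100% = DMSO wells and 0% = empty wells without cells.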 Note: nearly all actives have a fitted effect of over 35% in size. In short, it runs like this:
as §1

Experiment [7] is described as follows: Quantitative highthroughput screen to assess conditional lethalithy of SEM cells grown in RPMI1640 with dialyzed fetal bovine serum (RPMI+ds) (AID 1963884).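 For Viability: series mostly up to about 46 µM; 100% = DMSO control wells and 0% = empty wells without cells.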 Note: nearly all actives have a fitted effect of over 35% in size. In short, it runs like this: as §1
The nature of experiment [8]: Cellular viability qHTS for adrenocortical cancer (ACC) cell line NCI-H295R (AID 1963990). Note: nearly all actives have a fitted effect of over 60% in size. In short, it runs like this: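 Luminescent ATP read-out (CellTiter-Glo, 20 min RT) after 48 h drug exposure of NCI-H295R cells; a titration up to 46 uM final. Data normalized to doxorubicin (100% inhibition) and DMSO (0%); 4-parameter fit gives IC50, max response.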
Experiment [9] in a line: Quantitative highthroughput screen to assess conditional lethalithy of NOMO1 cells grown in Human Plasma-Like Medium with dialyzed fetal bovine serum (HPLM+ds) (AID 1963878).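 For Viability: 100% = DMSO wells and 0% = empty wells on each plate.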 Note: nearly all actives have a fitted effect of over 35% in size. Summed up: as §1
Experiment [10] in a line: Quantitative highthroughput screen to assess conditional lethalithy of NOMO1 cells grown in RPMI1640 with dialyzed fetal bovine serum (RPMI+ds) (AID 1963877).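 For Viability: series mostly up to about 46 µM; 100% = DMSO control wells and 0% = empty wells.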 Note: nearly all actives have a fitted effect of over 30% in size. Summed up: as §1
The nature of experiment [11]: Quantitative highthroughput screen to assess conditional lethalithy of SEM cells grown in Human Plasma-Like Medium with dialyzed fetal bovine serum (HPLM+ds) (AID 1963882). For Viability: series mostly up to about 46 µM. Note: nearly all actives have a fitted effect of over 35% in size. In short, it runs like this:
as §1

Experiment [12] is described as follows: Cellular viability qHTS for adrenocortical cancer (ACC) cell line SW-13 (AID 1963989).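 For activity (max response): cells grown in serum-free medium with ITS supplement; % is set by controls: 0 for no effect and ±100 for the full control effect.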 Note: nearly all actives have a fitted effect of over 65% in size. The settings on record: SW-13 ACC cells viability, CellTiter-Glo, 48 h; activity (max response): active compounds read low. In short, it runs like this:
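SW-13 cells in ITS-supplemented serum-free DMEM were plated overnight, then exposed for 48 h at 37C to compound titrations (up to 46 uM final). Viability was read by CellTiter-Glo luminescence; four-parameter logistic fits gave IC50 and efficacy.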
Potency is the fitted concentration of half-maximal effect.

Regarding `O=C(O)c1ccc2cc(-c3ccc(O)c(C45CC6CC(CC(C6)C4)C5)c3)ccc2c1`, the Potency in [1] is 0.417 µM (active); in experiment [2], 1.05 µM (active); in [3], 0.59 µM (active); in experiment [4], 0.418 µM (active); in [5], 0.469 µM (active); in experiment [6], 0.372 µM (active). Also, the Potency was 0.235 µM (active) in experiment [7] and 0.708 µM (active) in [8].
Take `O=C(Nc1cccc2c(=O)cc(-c3nn[nH]n3)oc12)c1ccc(OCCCCc2ccccc2)cc1`: the Potency result in experiment [1] is “inactive”. Also, the Potency is 23.5 µM (active) in experiment [9], 18.7 µM (active) in [5] and 9.35 µM (active) in experiment [6].
For the compound `O=C(O)c1cc(O)c2c(c1)C(=O)c1cccc(O)c1C2=O`, the Potency in [1] is 23.5 µM (active). The Potency result in experiment [10], in experiment [9], in experiment [3], in [4], in experiment [11] and in experiment [6] was “inactive” in each case. Also, in experiment [8], the Potency entry was “inactive”. Besides, the activity (max response) in experiment [12] was 1.15%.
As to `CCN(CC)CCCCNc1ncc2c(n1)N(C)C(=O)N(c1c(Cl)c(OC)cc(OC)c1Cl)C2`, the Potency in [1] was 14.8 µM (active); in experiment [9], 26.4 µM (active); in experiment [11], 14.8 µM (active); in [6], 13.2 µM (active); in [7], 14.8 µM (active); in experiment [12] it was 25.1 µM (active).
Consider `CCC(C)N(C)C(=O)c1cc2ccccc2c(-c2ccccc2Cl)n1` (stereo unspecified), for which the Potency in experiment [1] is 18.6 µM (active). Moreover, the Potency result in experiment [9], in experiment [3], in experiment [4], in experiment [5], in experiment [11] and in [6] was “inactive” in each case. Moreover, the activity (max response) in experiment [12] is -6.79%.
Turning to `O=C(O)c1ccc(Nc2ncc3c(n2)-c2ccc(Cl)cc2C(c2c(F)cccc2F)=NC3)cc1`, the Potency in [1] is 0.206 µM (active); in experiment [10] it was 0.662 µM (active); in experiment [9], 0.59 µM (active); in experiment [3] it was 1.18 µM (active); in experiment [5] it was 0.935 µM (active). For the same compound, in experiment [12], the activity (max response) was -30%.
With `S=c1nc[nH]c2nc[nH]c12`, the Potency in [1] is 2.37 µM (active) and 833 nM (active); in [10], 1.48 µM (active); in experiment [9], 5.9 µM (active); in experiment [4], 0.743 µM (active); in experiment [12] it was 8.2 µM (active) and 15.8 µM (active).
Turning to `COc1ccc(-c2cc3nccn3c(Nc3ncccc3C(N)=O)n2)cc1OC`, the Potency in experiment [1] was 0.206 µM (active). Moreover, the Potency result in [10], in experiment [4], in experiment [5] and in experiment [8] was “inactive” in each case. The activity (max response) in [12] was -18.6%.
In the case of `CC(Oc1ccc(O)cc1)(P(=O)(O)O)P(=O)(O)O`, the Potency result in experiment [1] and in [8] was “inactive” each time. The Potency is 26.4 µM (active) in experiment [10] and 13.2 µM (active) in experiment [9]. Further, in [12], the activity (max response) is 1.35%.
For the compound `CCOc1cc(C(C)(C)C)ccc1C1=N[C@@](C)(c2ccc(Cl)cc2)[C@@](C)(c2ccc(Cl)cc2)N1C(=O)N1CCN(CC(=O)N2CCOCC2)CC1`, the Potency in experiment [1] is 11.5 µM (active); in experiment [6] it was 6.6 µM (active); in [7], 5.88 µM (active); in experiment [8] it was 14.1 µM (active). Further, the Potency result in experiment [10], in experiment [3], in [4] and in [11] was “inactive” in each case.
In the case of `CC(=O)OC1C(C)OC(Oc2c(-c3ccc(O)cc3)oc3cc(O)cc(O)c3c2=O)C(O)C1OC(C)=O` (stereo unspecified), the Potency in [1] is 20.9 µM (active). Also, the Potency entry in experiment [10], in [9], in experiment [3], in [4], in [5] and in experiment [7] was “inactive” in each case. Moreover, in experiment [8], the Potency result was “inactive”.
`Cc1ccc(Nc2cc(-c3cccc(N4C(=O)c5ccccc5C4=O)c3)ncn2)cc1NS(C)(=O)=O`: the Potency in experiment [1] is 16.6 µM (active). In addition, the Potency entry in experiment [10], in experiment [9], in [4], in [5] and in [6] was “inactive” throughout.
With `O=c1cc(-c2ccccc2)oc2cc(O)cc(O)c12`, the Potency is 16.6 µM (active) in experiment [1]; 23.5 µM (active) in [9]; 26.4 µM (active) in experiment [3]; 23.5 µM (active) in experiment [4]; 11.8 µM (active) in experiment [6]; 16.6 µM (active) in experiment [7].
As for `CCOC(=O)c1c(CSc2ccccc2)n(C)c2cc(Br)c(O)c(CN(C)C)c12`, the Potency was 10.5 µM (active) in experiment [1] and 16.6 µM (active) in experiment [10]. Also, the Potency result in [9], in experiment [3], in experiment [11] and in experiment [7] was “inactive” in each case.
On to `COc1cc(OC)c(NC(=O)Nc2cc(C)on2)cc1Cl`, for which, in [1], the Potency was 6.61 µM (active). Moreover, the Potency entry in experiment [10], in experiment [9], in experiment [3], in [4], in experiment [5] and in experiment [6] was “inactive” in each case. For the same compound, the Potency result in experiment [7] and in experiment [8] was “inactive” each time. In experiment [12], the activity (max response) is -19.6%.
Turning to `CCN(CC)CCCCNc1nc2cc(Cl)c(Cl)cc2nc1-c1ccc(-c2cccs2)s1`, the Potency in experiment [1] was 4.68 µM (active); in experiment [9] it was 20.9 µM (active); in experiment [4], 26.4 µM (active); in experiment [8] it was 7.08 µM (active).
Take `C=C(C)[C@@H]1CC[C@]2(C(=O)O)CC[C@]3(C)[C@H](CC[C@@H]4[C@@]5(C)CC[C@H](O)C(C)(C)[C@@H]5CC[C@]43C)[C@@H]12`: the Potency in [1] is 2.95 µM (active). The Potency result in [10], in [9], in experiment [4], in experiment [5], in experiment [11] and in experiment [8] was “inactive” throughout. Moreover, the activity (max response) in experiment [12] was 19.8%.
Turning to `COc1cc2c(NC3CCN(C(C)C)CC3)nc(C3CCCCC3)nc2cc1OCCCN1CCCC1`, the Potency in experiment [1] was 3.32 µM (active); in [10], 20.9 µM (active); in experiment [9] it was 23.5 µM (active); in experiment [4] it was 20.9 µM (active); in [5], 23.5 µM (active); in [11], 16.6 µM (active). The Potency in experiment [6] was 26.4 µM (active); in experiment [12] it was 17.8 µM (active).
On to `CN(C)[C@@H](CCOc1cccc2ccccc12)c1ccccc1`, for which the Potency in experiment [1] was 23.7 µM (active). For the same compound, the Potency entry in experiment [9], in experiment [3], in experiment [5] and in [7] was “inactive” each time.
With `CCCCC(C)(C)[C@H](O)C=C[C@H]1[C@H](O)CC(=O)[C@H]1CC=CCCCC(=O)O`, the Potency in [1] was 0.148 µM (active); in [9], 20.9 µM (active); in experiment [5], 26.4 µM (active); in [11] it was 20.9 µM (active). In addition, the Potency entry in [8] is “inactive”.
